Assay outcomes deposited in PubChem by several laboratories.
PERK inhibitor: blocks human PERK kinase; Q9NZJ5; 220,000 compounds, 0.17% hits; CHO PERK-DD fusion, SEAP luminescence translation reporter; inhibition, % at 5.6 µM; AID 1416;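 active means inhibition above the mean inhibition of all tested compounds plus 3 SD, set separately per screening campaign, cut at about 2.9% in these data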;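 further: PERK kinase domain activated by AP20187 dimerizer at 100 nM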
Target sequence (Q9NZJ5 whole entry, looked up, the tested form may be a part): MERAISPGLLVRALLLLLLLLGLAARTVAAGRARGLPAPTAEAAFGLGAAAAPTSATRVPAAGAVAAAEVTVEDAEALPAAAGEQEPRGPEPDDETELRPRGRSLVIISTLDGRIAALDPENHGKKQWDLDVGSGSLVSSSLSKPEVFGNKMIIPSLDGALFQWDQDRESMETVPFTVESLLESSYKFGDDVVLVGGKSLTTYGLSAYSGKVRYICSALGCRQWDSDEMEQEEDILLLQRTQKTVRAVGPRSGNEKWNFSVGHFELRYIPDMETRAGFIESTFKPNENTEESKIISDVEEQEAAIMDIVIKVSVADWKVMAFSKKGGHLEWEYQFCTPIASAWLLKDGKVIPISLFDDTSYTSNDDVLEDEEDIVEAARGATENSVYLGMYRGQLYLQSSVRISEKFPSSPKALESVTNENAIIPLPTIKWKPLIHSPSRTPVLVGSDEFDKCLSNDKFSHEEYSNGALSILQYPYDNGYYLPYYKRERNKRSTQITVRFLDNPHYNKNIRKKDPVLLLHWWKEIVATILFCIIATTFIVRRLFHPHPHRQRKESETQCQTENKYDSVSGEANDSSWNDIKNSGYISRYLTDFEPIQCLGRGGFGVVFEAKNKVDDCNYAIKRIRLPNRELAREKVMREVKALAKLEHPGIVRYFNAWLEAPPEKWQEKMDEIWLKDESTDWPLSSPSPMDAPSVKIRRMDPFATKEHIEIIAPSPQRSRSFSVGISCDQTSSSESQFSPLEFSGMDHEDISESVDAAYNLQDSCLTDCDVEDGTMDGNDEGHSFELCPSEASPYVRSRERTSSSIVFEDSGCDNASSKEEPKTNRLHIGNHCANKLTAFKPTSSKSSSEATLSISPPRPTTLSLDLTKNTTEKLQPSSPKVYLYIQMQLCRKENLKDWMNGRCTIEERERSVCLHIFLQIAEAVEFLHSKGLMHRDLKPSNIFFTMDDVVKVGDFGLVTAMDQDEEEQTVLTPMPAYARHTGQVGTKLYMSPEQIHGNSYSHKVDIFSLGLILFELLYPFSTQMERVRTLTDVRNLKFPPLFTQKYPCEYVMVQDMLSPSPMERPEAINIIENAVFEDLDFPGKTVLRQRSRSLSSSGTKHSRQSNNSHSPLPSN
eIF4E-4G inh: blocks eIF4E binding to eIF4G; TR-FRET eIF4E-eIF4GI(517-606) binding, 2 h; 220,000 compounds, 0.37% hits; P63073+Q04637; inhibition, % at 21.7 µM;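 active means inhibition above about 30%, limit read from the data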
eIF4H FP inh: inhibitors of RNA binding by human eIF4H | inhibition, % at 35 µM | Q15056 | eIF4H fluorescence polarization binding assay | 290,000 compounds, 0.94% hits;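 further: calls also rest on retests at 20 µM and on dose response follow-up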
MLLE-PAM2 inh: inhibitors of microRNA-mediated deadenylation, human PABP1 MLLE binding; inhibition, % at 20 µM; 360,000 compounds, 0.36% hits; GST-MLLE / FITC-PAM2 fluorescence polarization; P11940; AID 588489; in the data active means inhibition above about 35%, passing the limit was not always enough
PABP polyA inh: blocks human PABP binding to poly(A) RNA; AID 2014; fluorescence polarization; 290,000 compounds, 1% hits; inhibition, % at 35 µM;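 further: calls also rest on retests at 20 µM and on dose response follow-up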
Hits are given with their value; 0 = inactive; ? = inconclusive; - = no result given; [ ] = remark or other dose. The list is not random: actives were taken first. Their share in the collection is about 1.6%. Unless noted, how the calls were made is not given here.

SMILES	PERK inhibitor	eIF4E-4G inh	eIF4H FP inh	MLLE-PAM2 inh	PABP polyA inh
N=c1sccn1CC(=O)Nc1ccccc1Cc1ccccc1	0	0	0	0	0
CCn1c(N)c(C(=O)NCCCOC)sc1=S	0	0	0	0	0
Oc1c(C(c2cccs2)N2CCN(c3ccccc3)CC2)ccc2cccnc12 (stereo not drawn)	0	35.5[fluorescence artefact?]	0	-	0
O=[N+]([O-])c1ccccc1S(=O)(=O)NCCSc1ccccc1	-	-	0	0	0
O=C(O)c1cccc(COc2ccc3c(c2)CCC3)c1	0	0	0	0	0
CCSC1=N/C(=C\c2ccc3c(c2)OCO3)C(=O)S1	0	0	0	0	0
CC1(OC(=O)c2ccc(Cl)nc2)C(=O)C=C2C=C3CCCN3C=C2C1=O (stereo not drawn)	-	0	101	0	62
O=C(C1=NN(c2ccccc2)C2C(=O)N(c3cccc(Cl)c3)C(=O)C12)c1ccccc1 (stereo not drawn)	0	0	?	0	0.3
O=[N+]([O-])c1cccc(C(=S)N2CCN(c3ccccc3)CC2)c1	0	0	0	62.8	0
CCOc1ccccc1N(CC(=O)NCCSc1ccccn1)S(=O)(=O)c1ccc(C)cc1	-	-	85.6	0	86.1
CCOc1ccc(N2CC(C(=O)Nc3ccc(OC)c(S(=O)(=O)N4CCCCC4)c3)CC2=O)cc1 (stereo not drawn)	0	0	0	0	64
Cc1c(C(=O)c2ccccc2)c2ccccn2c1CCc1ccccn1	0	0	?	0	0
CC1(C)CC(=O)C(C=NCCN2CCN(CC(=O)Nc3ccccc3)CC2)=C(O)C1	0	0	0	0	0
CC(=O)c1c(C)[nH]c(C(=O)Nc2ccccc2Cl)c1C	-	-	0	0	0
O=C(O)c1ccc(CN2CCCCC2)o1	0	0	0	0	0
COc1ccc(-n2sc3ccccc3c2=O)cc1	-	-	-	0	-
Cc1ccnc(NC(=O)Cc2ccc(F)cc2)n1	0	85	0	0	0
CNc1ccc(Br)cc(C(=O)/C=C/c2ccc3c(c2)OCO3)c1=O	0	0	92.0	0	48.0
Cn1c(=O)n(C)c2cc(NC(=O)c3cccc([N+](=O)[O-])c3)c(Br)cc21	0	0	0	0	0
O=c1c2ccccc2c(C=Nc2ccc(O)cc2)c(O)n1Cc1ccccc1	0	34.0	0	0	0
COc1cc(C2CC(=O)Oc3c2c(=O)n(C)c2ccccc32)ccc1O (stereo not drawn)	0	0	64	0	0
CCCCN(C(=O)C1CCC1)c1c(N)n(CCC)c(=O)[nH]c1=O	-	-	-	0	-
COc1ccccc1Nc1nc(N)nc(CSC(=S)N2CC(C)CC(C)C2)n1 (stereo not drawn)	0	0	0	0	0
O=C(CSc1nnc2c(n1)[nH]c1ccccc12)NCc1ccco1	0	0	0	43	0
COc1ccc(NC(=O)CSc2nnc(-c3ccccc3C)n2N)cc1	0	0	0	37	0
SMILES	PERK inhibitor	eIF4E-4G inh	eIF4H FP inh	MLLE-PAM2 inh	PABP polyA inh
O=C(CNC(=O)c1ccc(Br)o1)Nc1cccc(-c2cnc3ccccc3n2)c1	0	0	0	0	0
Fc1ccc(Nc2nc(NCc3cccs3)nc3ccsc23)cc1	-	-	-	0	-
Cc1cc(-c2ccccc2)nc(-c2ccccc2)c1C	0	0	0	0	0
CC(C)CN1C=C2C(=O)C(C)(OC(=O)C3CCCC3)C(=O)C=C2C=C1c1ccsc1 (stereo not drawn)	-	0	0	0	38
Cc1ccccc1OCCc1c(C)[nH]c(=S)[nH]c1=O	0	0	0	0	0
COc1ccccc1N1CCN(c2ncnc3nc[nH]c23)CC1	0	0	0	0	0
Cc1sc2ccc3sccc3c2[n+]1C	0	0	0	0	54
CCCS(=O)(=O)N1CCN(C(=O)COc2ccc(-c3ccccc3)cc2)CC1	0	0	0	0	0
O=C(CSc1cn[nH]n1)Nc1ccc(O)c(C(=O)O)c1	-	-	0	38.3	0
COc1ccc2c(=O)c3c(=O)n(-c4ccc(C)cc4)c(-c4ccccc4)nc3oc2c1	0	0	0	-	0
Cc1ccccc1NC(=O)NCCCN1CCCC1	3.5	0	0	0	0
c1coc(-c2nnc(-c3ccco3)nn2)c1	-	-	99	38	76
N#CC1=C(N)SC(N)=C(C#N)C1CCC1CCCCC1	0	0	0	-	116
Cc1cc(C)n(CCc2nc(-c3cccs3)cs2)n1	0	0	0	0	0
Cc1ccc(-n2sc3ccccc3c2=O)cc1S(=O)(=O)N1CCCCC1	0	31.7	0	0	0
CC(=O)NCc1c(Cl)cccc1-n1cccc1	3.3	0	0	0	0
CCOC(=O)c1sc(NC(=O)C2C3C=CC(C3)C2C(=O)O)nc1C (stereo not drawn)	3.4	0	0	0	0
O=C(NC(=S)Nc1ccc(C(=O)N2CCOCC2)cc1)c1ccc([N+](=O)[O-])cc1	0	0	0	43.7	0
Nc1ccccc1NC1=CC(=O)CC(c2ccccc2)C1 (stereo not drawn)	0	0	0	-	0
Nc1c(C(=O)NCc2ccco2)sc2nc3c(cc12)C(=O)CCC3	0	32[fluorescence artefact?]	89	0	76
CCc1nnc(NC(=O)Cn2nc(-c3ccc(OC)c(OC)c3)ccc2=O)s1	0	0	0	0	0
O=C(/C=C/c1ccc([N+](=O)[O-])cc1)N1CCN(Cc2ccccc2)CC1	-	-	0	0	0
O=C(Nc1ccc(Oc2ccccc2)cc1)N[C@@H](Cc1ccccc1)C(=O)O	-	-	0	0	0
COc1cc2c(C#N)c(N3CCN(C)CC3)nc(N)c2c(N)n1	0	0	105	0	120
CC(C)(C)c1ccc2c(c1)OC(C(=O)N/N=C\c1ccc(-c3cccc(C(=O)O)c3)o1)CO2 (stereo not drawn)	0	0	73	0	68
SMILES	PERK inhibitor	eIF4E-4G inh	eIF4H FP inh	MLLE-PAM2 inh	PABP polyA inh
COc1ccc(C)cc1NC(=O)CN1CCN(c2ccccn2)CC1	-	-	0	0	0
Cc1nc2[nH]c(=S)[nH]c(=O)c2nc1C	-	-	-	41.6	-
Cc1ccc(C(=O)NC(=S)Nc2ccc3[nH]c(=O)[nH]c3c2)c(C)c1	0	0	0	37.6	0
CCO[C@H]1OC(C(=O)O)=C[C@@H](C2CC2)[C@@H]1CCCO	0	0	0	-	0
O=C1C=C(N2CCN(c3ccccn3)CC2)C(=O)c2c(O)ccc(O)c21	-	-	-	0	-
CC(C)CSC1=NSC2=NC(=O)/C(=C\c3cccs3)C(=N)N12	0	0	51	0	0
CC1(c2ccc3noc(-c4ccc(F)cc4)c3c2)OCCO1	0	0	0	68	0
CN(C)/C=C/C(=O)c1ccc(-n2cccc2)cc1	0	0	0	0	0
CNC(=O)c1ccc(-c2cc(C(F)(F)F)nn2C)s1	0	0	0	0	0
O=S(=O)(c1ccccc1)N1CCCC1c1cccs1 (stereo not drawn)	0	97.5	0	0	0
CCc1ccc(NSc2ccccc2[N+](=O)[O-])cc1	3.2	0	0	0	0
CC(O)[C@H]1CNC(=O)C(=O)N1CCc1cccc2ccccc12 (stereo partly drawn)	-	0	0	0	0
Cc1ccc(C)c(N2CCN(C(=O)Cc3c(C(=O)O)[nH]c4ccc(Cl)cc34)CC2)c1	0	0	?	0	2.0
O=C(O)c1cccc(N2C(=O)c3cccc4cccc(c34)C2=O)c1	-	-	0	0	0
C/C(=N\NC(=O)c1cc(C)nc2ccccc12)c1ccco1	0	0	0	0	0
